From ChEMBL document CHEMBL1961873, “Compounds: GSK PKIS; Assays: Nanosyn kinase panel” (2012)

Tests used:
[1] = target: T1, 3-phosphoinositide-dependent protein kinase 1 (Homo sapiens) (UniProt O15530); settings: at 0.1 µM;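 further: values are mean inhibition of PDK1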
T1 sequence (whole entry): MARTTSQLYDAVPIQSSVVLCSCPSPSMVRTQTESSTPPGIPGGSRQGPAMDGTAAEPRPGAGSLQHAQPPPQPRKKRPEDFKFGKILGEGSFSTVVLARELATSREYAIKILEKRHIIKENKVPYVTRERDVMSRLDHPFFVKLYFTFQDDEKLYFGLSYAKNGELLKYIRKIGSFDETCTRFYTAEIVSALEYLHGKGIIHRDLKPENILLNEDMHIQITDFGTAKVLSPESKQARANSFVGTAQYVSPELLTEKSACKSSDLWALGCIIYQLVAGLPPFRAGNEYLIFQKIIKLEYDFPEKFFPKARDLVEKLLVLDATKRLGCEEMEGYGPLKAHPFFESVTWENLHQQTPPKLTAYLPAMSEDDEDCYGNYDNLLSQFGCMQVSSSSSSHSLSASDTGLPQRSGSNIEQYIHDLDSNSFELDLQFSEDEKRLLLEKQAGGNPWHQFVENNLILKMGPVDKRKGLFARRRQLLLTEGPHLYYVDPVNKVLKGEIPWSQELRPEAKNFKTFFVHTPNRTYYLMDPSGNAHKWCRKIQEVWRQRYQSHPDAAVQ

[2] = target: cAMP-dependent protein kinase catalytic subunit alpha (Homo sapiens) (UniProt P17612); settings: at 0.1 µM
[3] = target: cAMP-dependent protein kinase catalytic subunit alpha (Homo sapiens) (UniProt P17612); settings: at 1 µM
[4] = target: Protein kinase C alpha type (Homo sapiens) (UniProt P17252); settings: at 0.1 µM
[5] = target: Protein kinase C alpha type (Homo sapiens) (UniProt P17252); settings: at 1 µM
[6] = target: Protein kinase C beta type (Homo sapiens) (UniProt P05771); settings: at 0.1 µM
Chain of Protein kinase C beta type (Homo sapiens) (P05771 2-671 limits assumed): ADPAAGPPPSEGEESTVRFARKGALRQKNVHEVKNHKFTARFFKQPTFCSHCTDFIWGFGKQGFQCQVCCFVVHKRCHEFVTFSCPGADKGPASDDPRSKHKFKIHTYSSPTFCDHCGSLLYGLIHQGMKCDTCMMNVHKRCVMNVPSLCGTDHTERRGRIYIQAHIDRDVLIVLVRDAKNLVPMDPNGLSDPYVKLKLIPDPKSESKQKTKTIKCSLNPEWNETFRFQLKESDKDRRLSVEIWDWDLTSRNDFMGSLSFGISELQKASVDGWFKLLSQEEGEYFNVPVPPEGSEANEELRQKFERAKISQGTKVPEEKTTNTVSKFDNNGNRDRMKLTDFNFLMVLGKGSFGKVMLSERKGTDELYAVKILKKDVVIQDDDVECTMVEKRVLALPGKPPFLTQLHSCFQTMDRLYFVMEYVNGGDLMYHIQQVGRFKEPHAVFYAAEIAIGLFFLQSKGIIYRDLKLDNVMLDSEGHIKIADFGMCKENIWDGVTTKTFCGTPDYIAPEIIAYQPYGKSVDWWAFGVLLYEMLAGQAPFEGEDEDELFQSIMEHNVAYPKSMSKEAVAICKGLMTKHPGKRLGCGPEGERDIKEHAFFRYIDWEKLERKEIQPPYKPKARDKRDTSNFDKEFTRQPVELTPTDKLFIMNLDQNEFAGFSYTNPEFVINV

[7] = target: Protein kinase C beta type (Homo sapiens) (UniProt P05771); settings: at 1 µM
[8] = target: Protein kinase C eta type (Homo sapiens) (UniProt P24723); settings: at 0.1 µM
Chain of Protein kinase C eta type (Homo sapiens) (P24723 whole entry): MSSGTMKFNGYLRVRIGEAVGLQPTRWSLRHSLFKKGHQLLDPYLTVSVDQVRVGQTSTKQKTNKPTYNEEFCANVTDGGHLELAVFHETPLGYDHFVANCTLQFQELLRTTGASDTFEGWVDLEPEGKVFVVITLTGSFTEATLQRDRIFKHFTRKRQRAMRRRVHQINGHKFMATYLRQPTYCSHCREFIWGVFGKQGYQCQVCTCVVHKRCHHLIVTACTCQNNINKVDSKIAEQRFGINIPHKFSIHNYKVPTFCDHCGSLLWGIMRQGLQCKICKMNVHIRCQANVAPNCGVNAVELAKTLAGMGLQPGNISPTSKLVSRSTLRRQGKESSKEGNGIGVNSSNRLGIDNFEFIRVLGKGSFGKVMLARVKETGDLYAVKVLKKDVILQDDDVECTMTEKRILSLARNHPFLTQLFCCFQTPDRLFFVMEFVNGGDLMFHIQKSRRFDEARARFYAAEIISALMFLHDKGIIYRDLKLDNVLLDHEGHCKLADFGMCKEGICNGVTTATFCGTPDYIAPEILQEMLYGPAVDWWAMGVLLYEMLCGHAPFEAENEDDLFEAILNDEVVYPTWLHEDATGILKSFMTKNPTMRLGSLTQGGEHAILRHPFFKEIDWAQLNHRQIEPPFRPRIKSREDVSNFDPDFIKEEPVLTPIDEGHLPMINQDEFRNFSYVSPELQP

[9] = target: Protein kinase C eta type (Homo sapiens) (UniProt P24723); settings: at 1 µM
[10] = target: Protein kinase C gamma type (Homo sapiens) (UniProt P05129); settings: at 0.1 µM
[11] = target: Protein kinase C gamma type (Homo sapiens) (UniProt P05129); settings: at 1 µM
[12] = target: T2, Protein kinase C iota type (Homo sapiens) (UniProt P41743); settings: at 0.1 µM
T2 sequence (whole entry): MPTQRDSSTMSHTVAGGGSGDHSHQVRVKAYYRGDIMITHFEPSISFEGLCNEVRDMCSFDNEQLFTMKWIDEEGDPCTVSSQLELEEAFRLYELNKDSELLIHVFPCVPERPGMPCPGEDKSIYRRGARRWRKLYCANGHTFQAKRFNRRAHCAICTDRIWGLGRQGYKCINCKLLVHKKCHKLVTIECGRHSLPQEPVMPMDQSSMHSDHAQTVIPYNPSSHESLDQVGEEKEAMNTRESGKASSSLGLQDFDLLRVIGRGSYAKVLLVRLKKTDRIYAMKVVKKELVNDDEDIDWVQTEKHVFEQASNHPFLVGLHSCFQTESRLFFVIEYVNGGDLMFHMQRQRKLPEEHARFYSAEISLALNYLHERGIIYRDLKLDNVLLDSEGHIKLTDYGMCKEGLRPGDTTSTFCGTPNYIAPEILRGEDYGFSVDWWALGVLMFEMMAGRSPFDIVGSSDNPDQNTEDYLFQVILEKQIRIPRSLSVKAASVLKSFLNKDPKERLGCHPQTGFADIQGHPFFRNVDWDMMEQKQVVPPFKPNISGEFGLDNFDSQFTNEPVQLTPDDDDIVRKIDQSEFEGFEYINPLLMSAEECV

[13] = target: T2, Protein kinase C iota type (Homo sapiens); settings: at 1 µM
[14] = target: Protein kinase C theta type (Homo sapiens) (UniProt Q04759); settings: at 0.1 µM
Chain of Protein kinase C theta type (Homo sapiens) (Q04759 whole entry, looked up): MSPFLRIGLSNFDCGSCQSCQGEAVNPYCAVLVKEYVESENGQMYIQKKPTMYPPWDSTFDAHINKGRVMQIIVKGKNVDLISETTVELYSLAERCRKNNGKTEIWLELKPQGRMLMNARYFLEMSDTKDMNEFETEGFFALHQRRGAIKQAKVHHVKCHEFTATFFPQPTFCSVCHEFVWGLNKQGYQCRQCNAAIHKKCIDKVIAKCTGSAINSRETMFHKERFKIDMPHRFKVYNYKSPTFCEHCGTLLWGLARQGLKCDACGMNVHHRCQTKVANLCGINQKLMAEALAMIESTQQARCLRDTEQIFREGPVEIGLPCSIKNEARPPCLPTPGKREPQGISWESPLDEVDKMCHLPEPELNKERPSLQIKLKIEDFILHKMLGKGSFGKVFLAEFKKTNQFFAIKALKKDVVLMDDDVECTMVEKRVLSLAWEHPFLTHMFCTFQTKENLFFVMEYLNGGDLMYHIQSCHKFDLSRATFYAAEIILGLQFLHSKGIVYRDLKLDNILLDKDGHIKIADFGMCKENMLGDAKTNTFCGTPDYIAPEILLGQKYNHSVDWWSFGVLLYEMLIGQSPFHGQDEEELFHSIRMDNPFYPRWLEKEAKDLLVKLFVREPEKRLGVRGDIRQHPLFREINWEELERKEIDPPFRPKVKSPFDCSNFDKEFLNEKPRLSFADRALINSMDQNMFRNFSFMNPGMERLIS

[15] = target: Protein kinase C theta type (Homo sapiens) (UniProt Q04759); settings: at 1 µM
[16] = target: Protein kinase C beta type (Homo sapiens) (UniProt P05771); settings: at 0.1 µM; remark: listed apart in the source
[17] = target: Protein kinase C beta type (Homo sapiens) (UniProt P05771); settings: at 1 µM; remark: listed apart in the source
[18] = target: T3, Serine/threonine-protein kinase D1 (Homo sapiens) (UniProt Q15139); settings: at 0.1 µM
T3 sequence (whole entry): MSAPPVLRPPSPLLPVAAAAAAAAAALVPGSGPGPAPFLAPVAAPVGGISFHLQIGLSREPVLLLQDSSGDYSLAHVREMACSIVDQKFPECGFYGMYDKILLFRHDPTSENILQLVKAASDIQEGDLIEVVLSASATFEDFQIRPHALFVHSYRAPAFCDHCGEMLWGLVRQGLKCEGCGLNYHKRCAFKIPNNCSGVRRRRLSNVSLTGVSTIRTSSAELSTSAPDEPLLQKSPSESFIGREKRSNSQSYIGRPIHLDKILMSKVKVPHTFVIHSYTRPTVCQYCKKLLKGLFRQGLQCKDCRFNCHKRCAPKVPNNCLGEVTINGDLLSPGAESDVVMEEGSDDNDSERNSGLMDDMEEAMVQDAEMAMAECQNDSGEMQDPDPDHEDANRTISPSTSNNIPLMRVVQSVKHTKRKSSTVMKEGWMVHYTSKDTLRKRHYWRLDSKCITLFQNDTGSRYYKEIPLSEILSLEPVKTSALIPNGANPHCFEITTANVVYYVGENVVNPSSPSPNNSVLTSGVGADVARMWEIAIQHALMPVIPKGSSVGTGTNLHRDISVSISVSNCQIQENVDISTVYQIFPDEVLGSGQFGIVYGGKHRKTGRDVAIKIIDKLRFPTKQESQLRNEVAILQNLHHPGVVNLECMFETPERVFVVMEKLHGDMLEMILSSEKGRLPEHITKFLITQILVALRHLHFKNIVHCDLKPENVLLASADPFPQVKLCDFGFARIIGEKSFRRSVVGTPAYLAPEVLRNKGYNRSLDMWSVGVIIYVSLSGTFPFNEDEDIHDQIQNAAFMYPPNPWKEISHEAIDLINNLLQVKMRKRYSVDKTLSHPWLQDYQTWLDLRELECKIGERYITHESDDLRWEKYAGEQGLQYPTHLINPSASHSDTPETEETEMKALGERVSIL

[19] = target: T3, Serine/threonine-protein kinase D1 (Homo sapiens); settings: at 1 µM
[20] = target: T4, Serine/threonine-protein kinase D2 (Homo sapiens) (UniProt Q9BZL6); settings: at 0.1 µM;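 further: reported percent inhibition values are means, part of the GSK PKIS kinase panel screen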
T4 sequence (whole entry): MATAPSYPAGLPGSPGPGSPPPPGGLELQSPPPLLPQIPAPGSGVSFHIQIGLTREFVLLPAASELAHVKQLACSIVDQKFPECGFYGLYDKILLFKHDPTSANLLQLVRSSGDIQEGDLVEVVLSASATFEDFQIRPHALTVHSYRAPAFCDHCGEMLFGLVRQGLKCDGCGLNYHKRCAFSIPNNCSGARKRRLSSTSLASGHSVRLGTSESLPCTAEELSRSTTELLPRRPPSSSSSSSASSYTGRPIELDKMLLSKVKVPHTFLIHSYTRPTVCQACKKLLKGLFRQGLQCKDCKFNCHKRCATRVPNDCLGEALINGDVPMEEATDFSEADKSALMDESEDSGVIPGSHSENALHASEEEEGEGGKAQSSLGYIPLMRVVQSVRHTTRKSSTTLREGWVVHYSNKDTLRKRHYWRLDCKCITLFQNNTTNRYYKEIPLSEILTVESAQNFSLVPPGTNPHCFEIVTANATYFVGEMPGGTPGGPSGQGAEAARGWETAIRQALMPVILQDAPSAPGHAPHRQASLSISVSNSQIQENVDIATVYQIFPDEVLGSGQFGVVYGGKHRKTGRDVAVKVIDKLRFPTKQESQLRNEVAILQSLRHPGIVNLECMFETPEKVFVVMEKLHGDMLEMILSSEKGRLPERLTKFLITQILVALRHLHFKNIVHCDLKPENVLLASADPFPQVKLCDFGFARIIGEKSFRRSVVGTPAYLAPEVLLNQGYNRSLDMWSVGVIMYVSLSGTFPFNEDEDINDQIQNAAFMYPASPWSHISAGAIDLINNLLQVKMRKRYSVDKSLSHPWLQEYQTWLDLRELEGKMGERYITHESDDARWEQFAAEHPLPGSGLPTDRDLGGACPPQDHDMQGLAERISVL

| SMILES | inhibition [1] [%] | inhibition [2] [%] | inhibition [3] [%] | inhibition [4] [%] | inhibition [5] [%] | inhibition [6] [%] | inhibition [7] [%] | inhibition [8] [%] | inhibition [9] [%] | inhibition [10] [%] | inhibition [11] [%] | inhibition [12] [%] | inhibition [13] [%] | inhibition [14] [%] | inhibition [15] [%] | inhibition [16] [%] | inhibition [17] [%] | inhibition [18] [%] | inhibition [19] [%] | inhibition [20] [%] |
| --- | --- | --- | --- | --- | --- | --- | --- | --- | --- | --- | --- | --- | --- | --- | --- | --- | --- | --- | --- | --- |
| COc1ccc(C2=C(N3CCc4ccccc43)C(=O)NC2=O)cc1 | 4.19 | 1.7 | 1.99 | 1.46 | 3.07 | 1.02 | 2.88 | 2.61 | 6.52 | 4.16 | 3.73 | 2.04 | 2.17 | 2.55 | 5.71 | 1.22 | 3.96 | 4.69 | 9.24 | 5.06 |
| C/C(Nc1ccc(S(N)(=O)=O)cc1)=C1/C(=O)Nc2ccccc21 | 6.52 | -1.19 | 2.61 | 0.02 | 0.38 | -0.26 | 1.85 | -1.23 | -1.17 | -3.82 | 2.57 | -0.37 | 0.02 | -0.23 | 3.24 | -0.77 | 1.28 | 0.51 | 15.9 | 0.69 |
| Fc1ccc(-c2nc3n(c2-c2ccncc2)CCS3)cc1 | 1.88 | -0.98 | 0.45 | -2.53 | -1.43 | 0.64 | 9.28 | 4.25 | 4.84 | 2.76 | 0.85 | 2.39 | 2.4 | 1.87 | 1.91 | 1.53 | 4.27 | 0.84 | 4.16 | 2.09 |
| Fc1ccc(-c2ncn(CCCN3CCOCC3)c2-c2ccncc2)cc1 | -0.98 | 0.23 | 1.67 | 1.44 | 1.07 | -0.46 | -0.8 | -2.71 | -1.13 | -1.84 | 0.34 | 0.16 | 0.41 | -0.92 | -2.08 | 0.1 | 0.17 | 1.04 | 2.24 | 2.15 |
| Cc1nnc(-c2ccc(C)c(-c3ccc(C(=O)NCc4ccc(Cl)cc4)cc3)c2)o1 | 1.14 | -1.01 | 0.62 | -3.05 | -1.62 | 0.85 | 0.84 | 6.52 | 7.5 | 2.61 | 3.88 | 2.2 | 0.35 | 1.83 | 3.97 | 1.36 | 3.21 | 1 | 0.36 | 0.28 |
| Nc1nccc(-c2c(-c3ccc(F)cc3)ncn2C2CCC(O)CC2)n1 (stereo not given) | 0.39 | 4.16 | 48.4 | 0.74 | 10.2 | 3.05 | 20.3 | -3.17 | -1.04 | -3.99 | 2.37 | 1.25 | 0.01 | -0.81 | 0.4 | 1.56 | 16.3 | 0.14 | 18.5 | 0.03 |
| NCc1ccc(-n2c(-c3nonc3N)nc3cnccc32)cc1 | 2.61 | 10.4 | 56.1 | 4.7 | 41 | 29.1 | 64.5 | 47.1 | 88.4 | 4.15 | 42.1 | 4.36 | 27.5 | 17.2 | 59.4 | 7.63 | 37.7 | 8.16 | 41 | 8.58 |
| CN(c1ccc(NC(=O)Nc2c(Cl)cccc2Cl)cc1)c1ccnc(Nc2cccc(CS(C)(=O)=O)c2)n1 | 9.04 | 2.36 | 3.01 | 1.14 | 2.02 | 0.67 | 1.35 | 1.33 | 3.8 | 3.61 | 6.65 | 1.27 | 1.5 | 2.22 | 3.24 | 0.41 | 3.24 | 2.4 | 1.18 | 0.57 |
| N#Cc1ccc(Oc2nccc(-c3c(-c4ccc(F)cc4)ncn3C3CCNCC3)n2)cc1 | 8.47 | 2.63 | 5.75 | 0.69 | 2.61 | 1.45 | 2.93 | 6.05 | 5.43 | 1.87 | 4.11 | 2.09 | 2.63 | 2.28 | 3.89 | 0.99 | 3.08 | 5.51 | 8.1 | 4.63 |
| Fc1ccc(-c2ncn(C3CCNCC3)c2-c2ccnc(Oc3ccc4c(c3)OCO4)n2)cc1 | -1.49 | 6.76 | 37.9 | 1.59 | 3.68 | 1.12 | 8.79 | 7.87 | 4.75 | 0.91 | 6.16 | 4.45 | 4.29 | 3.38 | 3.39 | 1.38 | 5.69 | 4.85 | 12.4 | 5.35 |
| Cc1ccc(C(=O)NC2CCC2)cc1-c1ccc(C(=O)NCC2CC2)cc1 | 1.97 | 1.15 | 1.14 | 0.19 | -0.23 | 0.31 | 1.48 | 7.1 | 2.68 | 0.43 | 0.94 | 2.17 | 2.33 | 0.68 | -0.42 | 0.24 | 0.53 | 2.65 | 3.61 | 2.36 |
| COc1cc(Nc2ncc(-c3ccccc3)o2)cc(OC)c1OC | -0.87 | -0.33 | -0.26 | -0.31 | 1.1 | -1.34 | 2.43 | -0.81 | -4.38 | -1 | 1.46 | 0.32 | 0.77 | -0.7 | -0.9 | 0.3 | 2.2 | -0.66 | -1.47 | -0.6 |
| Fc1ccc(-c2ncn(C3CCNCC3)c2-c2ccnc(Oc3ccc(F)c(F)c3)n2)cc1 | 0.57 | -0.98 | 9.25 | -3.02 | -0.82 | -0.22 | 3.21 | 3.45 | 5.62 | 1.57 | 4.25 | 1.82 | 1.79 | 2.61 | 2.43 | 0.97 | 3.85 | 2 | 7.05 | 1.25 |
